Entries with a potency or affinity are not part of this list. Active and inactive are the calls of the source.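 Rule for the calls: active = signal-lowering compounds whose fitted half-maximal concentration is at or below twice the top tested dose in every run; inconclusive = runs disagree, flat 30 to 70% inhibition, or poor curve fit; inactive = the rest.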
target: Protein S100-A4 (Homo sapiens) (UniProt P26447); experiment: human S100A4 peptide interaction inhibition curves – biochemical, fluorescence polarization, cherry-picked hits, dose response (AID 687001); details: FP, S100A4/TAMRA-myosin IIA peptide binding; series mostly up to 11 µM; activity change, negative = inhibition: at the top concentration;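 note: 0% = DMSO neutral control wells and -100% = TFP positive control wells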
Sequence (P26447 whole entry, looked up): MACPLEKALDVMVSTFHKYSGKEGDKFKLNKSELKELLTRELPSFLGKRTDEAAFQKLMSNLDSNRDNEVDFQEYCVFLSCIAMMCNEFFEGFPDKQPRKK

Activity change, negative = inhibition, inactive:
Cc1cccc(NS(=O)(=O)c2c(C(=O)N3CCOCC3)c(C)n(C)c2C)c1C -2.74%
Cn1nc(C(F)(F)F)c(-c2ccc(Br)cc2)c1NC(=O)C1CCC1C(=O)O (centres undefined) 1.86%
O=S(=O)(c1ccc(F)cc1)N1C[C@H]2[C@@H](c3ccccc31)[C@H](CO)N2Cc1ccccc1Cl 19.3%
Cc1ccc(S(=O)(=O)Nc2ccc3c(c2)C(=O)N([C@@H](C)CO)C[C@@H](C)[C@@H](CN(C)S(=O)(=O)c2cn(C)cn2)OCCCC[C@@H](C)O3)cc1 5.52%
CN(C)S(=O)(=O)c1ccc(NC(=O)CN2CCN(c3ccccn3)CC2)cc1 0.907%
O=C(NCCc1ccco1)C(=O)NCC1OCCCN1S(=O)(=O)c1cc(F)ccc1F (centres undefined) -1.88%
COc1ccc(CN(C)C[C@@H]2Oc3ccc(NC(=O)Cc4ccccc4)cc3CC(=O)N([C@@H](C)CO)C[C@H]2C)cc1 7.7%
C[C@@H]1CCCCO[C@@H](CN(C)S(=O)(=O)c2ccccc2)[C@@H](C)CN([C@@H](C)CO)C(=O)c2cc(NC(=O)CCCN(C)C)ccc2O1 -9.67%
Cc1ccccc1CNS(=O)(=O)c1c(C(=O)N2CCCC2)c(C)n(C)c1C 0.538%
COc1ccc(-c2coc(CCC(=O)N3CCN(c4cc(C)ccc4C)CC3)n2)cc1 10.4%
C[C@@H](NC(=O)C[C@H]1C=C[C@@H](NC(=O)C2CCC2)[C@H](CO)O1)c1ccccc1 -0.585%
Cc1ccc(NC(=S)N(C)C)cc1C -3.01%
C[C@H](NC(=O)C[C@@H]1C[C@@H]2c3cc(NC(=O)Nc4ccc(C(F)(F)F)cc4)ccc3O[C@@H]2[C@@H](CO)O1)c1ccccc1 0.731%
C[C@@H]1CN([C@@H](C)CO)C(=O)c2cc(NC(=O)c3ccncc3)ccc2O[C@@H]1CN(C)Cc1ccncc1 1.61%
C[C@@H]1CN([C@@H](C)CO)C(=O)c2cc(C#CCc3ccccc3)cnc2O[C@@H]1CN(C)CC1CC1 5.32% [at 10 µM]
CC(C)NC(=O)Nc1ccc2c(c1)C(=O)N([C@@H](C)CO)C[C@H](C)[C@H](CN(C)C(=O)c1ccncc1)OCCCC[C@H](C)O2 0.542%
CN(C)C(=O)[C@H]1[C@H](CO)[C@H]2Cn3c(cccc3=O)[C@@H]1N2C(=O)c1ccccc1 1.74%
COc1cc(S(=O)(=O)Nc2ccc(C)cc2)ccc1N=Cc1c(C)c(C#N)c(=O)n(C)c1O 28.3%
CC1CCCCC1NC(=O)CSc1nnc(-c2ccco2)n1N (centres undefined) -4.3%
Oc1ccc(-c2cc(-c3ccc(O)cc3)nc(-c3ccccc3)n2)cc1 3.62%
O=C(CCC1CCN(C(=O)c2ccco2)CC1)NCc1ccc(F)cc1 -0.754%
Oc1cccc(-c2sc3ccccc3c2-c2ccc(OCCN3CCCCC3)cc2)c1 0.214%
C[C@@H]1CN([C@H](C)CO)C(=O)c2cc(-c3ccc(F)cc3)cnc2O[C@H]1CN(C)Cc1cncnc1 10.5%
C[C@@H]1CCCCO[C@H](CN(C)S(=O)(=O)c2ccc(Cl)cc2)[C@@H](C)CN([C@@H](C)CO)C(=O)c2cc(NS(=O)(=O)c3ccc(F)cc3)ccc2O1 19.7%
CCOC(=O)[C@]12CCC=C1N(Cc1ccc3c(c1)OCO3)C(=O)[C@H](CC(=O)NCc1cccc(C(F)(F)F)c1)C2 -1.06%
O=C(CNC(=O)c1ccc(Cl)cc1Cl)OCc1cn2cc(Br)ccc2n1 -14.6%
COc1ccc(C)c2sc(N(CCN(C)C)C(=O)c3ccc4ccccc4c3)nc12 -1.89%
CN(CC(=O)Nc1cccc(F)c1)C(=O)c1cccc(S(=O)(=O)N2CCN(Cc3ccccc3)CC2)c1 1.73%
CCc1nc2c(OCc3ccccc3OC)cccn2c1N(C)C(=O)C(C)C 1.5%
O=C(CCCN1C(=O)C2CC=CCC2C1=O)Nc1ccccc1F (centres undefined) -3.43%
Cc1c(C(=O)NCc2cccc([N+](=O)[O-])c2)sc(=O)n1Cc1cccc(F)c1 -1.1%
CCOC(=O)[C@]12CCCC=C1N(Cc1cccc3ccccc13)C(=O)[C@H](CC(=O)NCCCN1CCCC1=O)C2 -4.19%
O=C(Cc1c(F)cccc1Cl)Nc1ccccn1 3.05%
O=C(O)COCC(=O)Nc1ccc(-n2nc(C(F)(F)F)cc2-c2cccs2)cc1 4.81%
O=C(COC(=O)Cc1ccc(F)cc1)Nc1ccc2[nH]c(=O)[nH]c2c1 0.302%
COc1ccc2c(c1)CCC/C2=N\Nc1nc(C(=O)NN)cs1 -2.27%
CC(C)NC(=O)Nc1ccc2c(c1)C(=O)N([C@H](C)CO)C[C@@H](C)[C@H](CN(C)S(=O)(=O)c1ccccc1)OCCCC[C@@H](C)O2 4.45%
O=C(C[C@H]1CC[C@H](NC(=O)Nc2ccccc2F)[C@@H](CO)O1)NCc1ccc(-c2ccccc2)cc1 0.931%
COc1ccc(S(=O)(=O)N2CCCCC2)cc1NC(=O)CCOc1cc(C)ccc1C -3.14%

Reference: PubChem BioAssay AID687001 (Broad Institute, 2013)
